# Sampled rows, rich in hits. Any-hit rate of the full collection: about 3.5%.
# Pf apPOL block = Pf-apPOL DNA polymerase inhibition; inhibition, % at 10 µM; Recombinant Pf-apPOL, molecular beacon fluorescence, 1.5 h; actives 0.25% (n = 210,000)
# mHTT-CaM PPI inh = inhibitors of human mutant huntingtin-calmodulin interaction; P42858; AID 1671202; AlphaScreen His-mHTT/GST-CaM binding, luminescence; actives 3.6% (n = 190,000); inhibition, % at 15 µM;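 further: 0% = both proteins with DMSO and 100% = one protein alone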
# An asterisk follows results filed as active; . = not tested or not shown; ! = not active in a repeat. No stated cut-off is given here; in the data, active means inhibition above about 50%; inactive means the rest.
SMILES,Pf apPOL block,mHTT-CaM PPI inh
Cc1ccnc(NC(=O)C2CCCC2)c1,-2,-4
COc1ccc(CNC(=O)C2(C)CCCN(C(=O)c3ccc(Cl)cc3)C2)cc1 (centres undefined),2,8
Cc1ccccc1Cc1c(C)nc2c(C(=O)NC3CCCC3)cnn2c1C,-9,-1
COc1ccccc1NC(=O)c1ccc2c(c1)-c1ccccc1C2=O,0,2
CCn1c(SC)nc2c3cc(OC)ccc3n(C)c2c1=O,-7,-17
COc1cccc(C2=NC(C(C)C)NC(c3cc(Br)ccc3O)C2)c1 (centres undefined),-2,81*
O=C(c1cccc(Cl)c1)N1CCC(CCOc2ccccc2)CC1,-2,-26
NC(=O)C1(c2cccc(F)c2)CC1,-5,-4
N#CC1=C(N)OC2=C(C(=O)CCC2)C1c1cc([N+](=O)[O-])cs1 (centres undefined),-9,1
COc1ccc(Br)cc1C=C1Oc2c(ccc3c2CN(Cc2ccccn2)CO3)C1=O,-197,100*
OCCN=c1scc(-c2ccc(Br)cc2)n1-c1ccccc1,-1,60*
Cc1nc2c(C(=O)N3CCCC(C)C3)cnn2c(C)c1Cc1ccc(Cl)cc1 (centres undefined),-4,100*
COc1ccc(OC)c(Nc2ncc3c(n2)CCN(Cc2cccc(OC)c2OC)C3)c1,-3,47
COc1ccc(-c2csc(Nc3cccc(O)c3)n2)cc1OC,3,68*
CN(CCCNC(=O)c1ccc2c(c1)N(C)C(=O)C1CCCCN21)Cc1ccccc1 (centres undefined),-2,10
COc1ccc(CCC(=O)NCCCOc2cccc3cccnc23)cc1,-5,2
C[C@@]12CCC=C[C@H]1[C@H](c1cccc([N+](=O)[O-])c1)N(Cc1ccccc1)C2=O,-4,10
CCOc1cc(C=C2C(=O)c3ccccc3C2=O)cc(I)c1O,-9,58*
O=C(Nc1c2c(nn1-c1ccc([N+](=O)[O-])cc1)CSC2)c1ccccc1Br,6,26
Cc1ccccc1N(CC(=O)NCc1ccco1)S(C)(=O)=O,65*,2
CC(=O)Nc1c2c(nn1-c1ccc(Cl)cc1)CS(=O)(=O)C2,0,6
COc1cccc(/C=C2\C(=O)NN(c3ccc(C)c(C)c3)C2=O)c1,-5,9
CN1C(=O)Cc2cc(C(=O)NCc3ccccn3)ccc21,-3,-6
COC(=O)c1ccc(C(=O)NCC2(O)CCCC2)cc1,-2,-3
CCCCn1c(=N)n(CC(=O)c2cccc([N+](=O)[O-])c2)c2ccccc21,0,-8
SMILES,Pf apPOL block,mHTT-CaM PPI inh
CC1(C)CC(=O)C(C=Nc2cccc(N=CC3=C(O)CC(C)(C)CC3=O)n2)=C(O)C1,6,0
Cc1ccc(N(C)S(=O)(=O)c2ccc3[nH]cc(C(=O)N4CCCCCC4)c(=O)c3c2)cc1C,-7,58*
O=C(Nc1ccccc1C(=O)Nc1ccccc1C(=O)O)c1ccccc1,-21,80*
Cc1ccn2c(NC(=O)CC(C)C)c(-c3ccccc3C)nc2c1,0,3
Cc1cc(NC(=O)C2CCCN(c3ccc(-n4cccn4)nn3)C2)no1 (centres undefined),-13,25
Nc1nc(N2CCCC2)nc2ccccc12,-2,-2
COc1ccccc1CNS(=O)(=O)c1ccc(F)c(C(=O)Nc2ccc(C)c(Cl)c2)c1,0,70*
CCCCC[C@H]1CN(CCCC)C(=O)[C@@H]1CC(=O)NCc1ccc(OC)cc1,-2,16
O=C(NCc1cccnc1)C(=O)Nc1ccc(Cl)cc1Cl,-5,.
CCCn1cc2c3c(cccc31)CN(C(=O)COc1ccc(F)cc1)CC2,-3,55*
Cc1cc(NC(=O)CCN2C(=O)C3C4C=CC(CC4)C3C2=O)ccc1Br (centres undefined),-8,3
Cc1ccc(C)c(NS(=O)(=O)c2ccc(NS(=O)(=O)c3ccccc3[N+](=O)[O-])cc2)c1,-7,9
CN(CC(=O)Nc1ccc(Cl)cc1)S(=O)(=O)c1ccc2[nH]c3c(c2c1)CCCC3,1,66*
COc1ccc([N+](=O)[O-])cc1NC(=O)C1CC(=O)OC12CCOC(C)(C)C2 (centres undefined),-14,-2
Cc1ccccc1CNC(=O)c1csc(-c2ccc(C)n2C)n1,2,82*
NCCNc1ccc([N+](=O)[O-])cc1,-1,12
O=C(Cc1csc(NC(=O)c2ccco2)n1)Nc1ccc(F)c(C(F)(F)F)c1,8,59*
Cc1ccc2c(c1)S(=O)(=O)c1ccc3c(c1N2)C(=O)c1ccccc1C3=O,0,2
OCCNc1nc(N2CCCCC2)nc(N2CCCCC2)n1,.,-13

# Screening results (PubChem)
